ZTA DNA inh: blocks Epstein-Barr virus ZTA, an EBNA-1 counter-screen; 320,000 compounds, 0.15% hits; ZTA-DNA binding, fluorescence polarization; inhibition, % at 11 µM; P03206; AID 2234; in the data active means inhibition above about 33%
LYPLA2 inh: LYPLA2 (human) inhibition in PME1 counter-screen; AID 2177; 320,000 compounds, 0.38% hits; inhibition, % at 5.9 µM; O95372; recombinant LYPLA2, FP-Rh probe fluorescence polarization;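 active means inhibition above the screen-wide mean plus 3 SD, limit set per campaign, cut at about 26% in these data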;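 further: 0% = LYPLA2 with DMSO and 100% = wells lacking LYPLA2 enzyme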
LYPLA1 counter: blocks human lysophospholipase 1, a PME1 counter-screen; O75608; recombinant LYPLA1, FP-Rh probe fluorescence polarization; inhibition, % at 5.9 µM; 320,000 compounds, 0.16% hits; AID 2174;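 active means inhibition above the mean of all tested compounds plus 3 SD, set per campaign, cut at about 14% in these data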;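 further: inhibitors block serine hydrolase probe labeling of LYPLA1 so polarization falls; 0% = enzyme with DMSO and 100% = wells lacking LYPLA1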
LANA-H2A inh: blocks KSHV LANA binding to histone H2A/H2B; 320,000 compounds, 0.6% hits; inhibition, % (test concentration not listed); AID 2629; cell-free LANA-H2A/H2B peptide, fluorescence polarization; in the data active means inhibition mostly above about 10%, no sharp cut-off; inactive means mostly below about 6.7%
Target sequence (Q9QR71 whole entry, looked up): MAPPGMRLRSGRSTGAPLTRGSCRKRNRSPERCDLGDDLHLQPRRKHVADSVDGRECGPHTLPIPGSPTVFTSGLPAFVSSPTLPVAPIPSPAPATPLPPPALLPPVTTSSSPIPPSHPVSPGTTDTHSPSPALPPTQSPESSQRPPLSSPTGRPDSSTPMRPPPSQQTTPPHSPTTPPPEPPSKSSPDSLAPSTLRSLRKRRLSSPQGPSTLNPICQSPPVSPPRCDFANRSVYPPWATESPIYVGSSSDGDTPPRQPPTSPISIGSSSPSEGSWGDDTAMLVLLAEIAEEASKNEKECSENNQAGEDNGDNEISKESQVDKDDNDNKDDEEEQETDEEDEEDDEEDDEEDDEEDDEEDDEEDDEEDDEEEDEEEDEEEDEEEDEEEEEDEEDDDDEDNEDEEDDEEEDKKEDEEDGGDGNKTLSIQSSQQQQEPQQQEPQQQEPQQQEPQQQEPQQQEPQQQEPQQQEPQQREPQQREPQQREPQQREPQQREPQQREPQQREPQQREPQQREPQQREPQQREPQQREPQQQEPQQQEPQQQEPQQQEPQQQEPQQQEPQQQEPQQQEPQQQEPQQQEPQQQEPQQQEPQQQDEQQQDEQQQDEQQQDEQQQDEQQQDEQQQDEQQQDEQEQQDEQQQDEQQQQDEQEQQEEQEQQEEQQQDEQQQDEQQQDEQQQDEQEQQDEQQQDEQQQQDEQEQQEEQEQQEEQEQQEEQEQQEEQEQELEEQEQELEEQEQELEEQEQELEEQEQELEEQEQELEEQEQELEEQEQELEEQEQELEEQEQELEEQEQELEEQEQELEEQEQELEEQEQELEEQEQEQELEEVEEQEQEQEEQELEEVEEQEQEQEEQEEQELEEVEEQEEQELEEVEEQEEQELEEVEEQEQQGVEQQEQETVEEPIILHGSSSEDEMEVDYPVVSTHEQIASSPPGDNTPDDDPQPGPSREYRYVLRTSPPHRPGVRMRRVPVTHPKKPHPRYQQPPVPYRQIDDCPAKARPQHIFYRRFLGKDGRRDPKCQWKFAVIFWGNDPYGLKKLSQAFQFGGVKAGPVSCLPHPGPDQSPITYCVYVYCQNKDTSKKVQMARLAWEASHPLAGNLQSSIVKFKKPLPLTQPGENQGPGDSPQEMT
EBNA-1 inh: blocks EBNA-1 binding to DNA | EBNA-1 DNA binding, fluorescence polarization | 300,000 compounds, 0.34% hits | AID 1950 | inhibition, % at 14.8 µM; in the data active means inhibition above about 28%
LYPLA2 conf: LYPLA2 (human) inhibition, confirmation counter-screen; shares compounds with LYPLA2 inh; recombinant LYPLA2, FP-Rh probe fluorescence polarization; inhibition, % at 5.9 µM; 1,100 compounds, 72% hits; AID 2232;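 active means mean inhibition across replicates above the hit cutoff set in the primary screen, cut at about 26% in these data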;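 further: blocked labeling of the enzyme by serine hydrolase FP-Rh probe lowers polarization; 0% = enzyme with DMSO and 100% = wells lacking LYPLA2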
LYPLA2 gel ABPP: blocks human acyl-protein thioesterase 2 in gel ABPP; shares compounds with LYPLA2 inh; rhLYPLA2 in mouse brain proteome, gel ABPP FP-Rh; inhibition, % at 20 µM; 150 compounds, 30% hits; AID 652029;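 active means inhibition of LYPLA2 enzyme probe labeling above about 50%, limit read from the data; inactive means inhibition below that limit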;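 further: loss of FP-Rh probe labeling of the LYPLA2 gel band measured as band density; 0% = DMSO only control band and 100% = blank gel background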
* hit, by the source's call; x = no result given. Compounds with a hit are over-represented: about 1.4% of the library has one in this group of screens.

SMILES | ZTA DNA inh | LYPLA2 inh | LYPLA1 counter | LANA-H2A inh | EBNA-1 inh | LYPLA2 conf | others
C=CCN1CC(=O)N2Cc3[nH]c4ccccc4c3C[C@H]2C1=O | -5 | 5 | -2 | 1 | -9 | x
O=C(Nc1ccc(N2CCN(C(=O)c3ccc(Cl)cc3)CC2)cc1)c1cccs1 | 0 | 29* | -1 | 0 | -9 | 27*
O=C1Nc2ccc([N+](=O)[O-])cc2OC1CCN1CCN(Cc2ccc3c(c2)OCO3)CC1 (stereo unspecified) | 21 | 72* | 1 | 3 | -6 | 79* | LYPLA2 gel ABPP=61*
CC(=O)c1ccc(N2CCN(C(=O)c3noc4c3CSc3ccccc3-4)CC2)cc1 | -7 | 44* | 6 | 2 | -9 | 17
COc1ccc(CCN=C(N)NS(=O)(=O)c2ccc(F)cc2)cc1OC | 7 | 3 | 5 | 26* | 12 | x
Cc1ccc(NC(=O)COc2cccc3c2OC(C)(C)C3)c(O)c1 | -1 | -4 | -4 | 2 | x | x
Cc1ccc(S(=O)(=O)N2CCOCC2)cc1NC(=O)COC(=O)Cn1c(C)csc1=O | 1 | -3 | -2 | 1 | -3 | x
COc1ccc(N2CCN(C(=O)c3cc4cc(Cl)ccc4[nH]3)CC2)cc1 | -14 | 37* | 5 | 8 | 1 | 50*
O=C(Nc1ccc2c(c1)OCCO2)C(=O)NC1CC1 | 12 | 0 | -3 | 6 | 2 | x
C=CCn1c(SCc2ccc(C(=O)O)cc2)nc2sc(C)c(C)c2c1=O | -1 | 43* | -1 | 2 | 2 | 37*
COc1cc(/C=N\NC(=O)c2ccccc2F)ccc1Oc1ccc([N+](=O)[O-])cn1 | 8 | 31* | -2 | -3 | 2 | 23
O=C(COc1cc2oc(=O)c3c(c2cc1Cl)CCC3)NCCCn1ccnc1 | 3 | 7 | 1 | 2 | 7 | x
C(=N\n1cnnc1)/c1cccc(OCCOc2ccccc2)c1 | -18 | 12 | 5 | -4 | 2 | x
O=C(Cn1cnc2ccccc2c1=O)c1ccc(OC(F)F)cc1 | -5 | 52* | 0 | 8 | -8 | 67* | LYPLA2 gel ABPP=70*
Cc1cccc(C)c1-n1cccc1/C=C1/C(=N)N2C(=NC1=O)SN=C2S(C)(=O)=O | 16 | 3 | -1 | -6 | 9 | x
Cc1ccc2oc(=O)c(/C=C(\O)C(C)(C)C)nc2c1 | -10 | -4 | 2 | 3 | -17 | x
O=C(c1ccc(Cl)cc1)N1CCC(O)(CSc2ccc(Cl)cc2)CC1 | -21 | 33* | 2 | 6 | 4 | 29*
CC(=O)NC1=C(N(C)C2CCS(=O)(=O)C2)C(=O)c2ccccc2C1=O (stereo unspecified) | -14 | -2 | 0 | 3 | 0 | x
O=C(NCc1cccnc1)c1ccc(NC(=O)c2ccc([N+](=O)[O-])cc2)cc1 | 20 | 37* | 6 | -4 | 2 | 30*
CCOc1ccc(C(=O)C2CCN(C(=O)c3ccc([N+](=O)[O-])cc3)CC2)cc1 | 0 | 33* | 3 | -4 | -1 | 31*
CC(=O)N1c2ccc(S(=O)(=O)NCC3CCC(C(=O)N4CC(C)CC(C)C4)CC3)cc2CC1C (stereo unspecified) | 0 | 5 | -1 | 0 | -2 | x
COCCn1c(C)cc(C(=O)COC(=O)/C=C/c2ccc(OC)cc2OC)c1C | x | x | x | -4 | x | x
CCN1C(=O)CC(C(=O)Nc2ccc(F)cc2)SC1=Nc1ccc2c(c1)OCO2 (stereo unspecified) | 13 | 36* | 2 | 2 | 8 | 3
Cn1c(N)c(C(=O)CSc2nn(-c3ccc(F)cc3)c(=S)s2)c(=O)n(C)c1=O | -7 | -85 | -35 | 4 | x | x
CC(C)c1ccc(NC(=O)CN2C(=O)NC(C)(C3CC3)C2=O)cc1 (stereo unspecified) | -1 | -1 | -4 | 0 | x | x
SMILES | ZTA DNA inh | LYPLA2 inh | LYPLA1 counter | LANA-H2A inh | EBNA-1 inh | LYPLA2 conf | others
O=C(NNC(=O)c1ccco1)c1cccc(Br)c1 | -5 | 13 | 5 | -4 | 4 | x
O=[N+]([O-])c1ccc(Oc2cccc(C(F)(F)F)c2)nc1 | -19 | 41* | 1 | 9 | 7 | 75* | LYPLA2 gel ABPP=47
O=C(CN(Cc1ccc(Cl)cc1)S(=O)(=O)c1ccccc1)NCC1CCCO1 (stereo unspecified) | 18 | 4 | -1 | -2 | 4 | x
N#Cc1ccc(CN2CCN(C(=O)Cn3nc(C(N)=O)c4ccccc4c3=O)CC2)cc1 | 10 | 29* | 0 | 3 | 17 | 14
CC(=O)N1CCN(C(=O)c2ccc3c(c2)S(=O)(=O)c2ccccc2C3=O)CC1 | 20 | 32* | 3 | -10 | 6 | 32*
O=Cc1ccc(OCCOc2ccc([N+](=O)[O-])cc2)cc1 | 15 | 37* | 5 | -3 | 6 | 23
O=C(CCNc1cccc(F)c1)c1cccc([N+](=O)[O-])c1 | 14 | 5 | 0 | -2 | 4 | x
Cc1ccc(NC(=O)CCNS(=O)(=O)c2cccc3nsnc23)cc1F | 6 | 0 | 1 | 3 | 7 | x
O=C(CCC1CCCCC1)NCCS(=O)(=O)N1CCN(c2ccc(F)cc2)CC1 | -25 | 3 | 2 | -6 | -12 | x
CCOC(=O)C1CCN(C(=O)CNC(=O)Cn2c(C)cc3ccccc3c2=O)CC1 | 7 | 29* | 2 | 4 | 9 | 19
COc1ccc(C(=O)NC(=S)Nc2ccc(Cc3ccncc3)cc2)cc1 | 2 | 32* | -1 | 2 | -4 | 35*
O=C1NC(c2ccc(Cl)cc2)=COc2ccccc21 | 21 | 36* | 2 | -1 | 8 | 30*
CCc1ccc(C(=O)Cn2cnc3cc([N+](=O)[O-])ccc3c2=O)cc1 | 9 | 46* | -1 | 1 | -4 | 37*
COc1cccc(-c2ncc3ccccc3c2COC(=O)c2ccco2)c1 | -2 | 4 | 1 | -4 | x | x
Cc1ccccc1C(=O)NC(=S)Nc1ccc(Cc2ccncc2)cc1 | -2 | 10 | 1 | 1 | 6 | x
C=COc1ccc(N2C(=O)c3ccccc3OC2C)cc1 (stereo unspecified) | -7 | 1 | -2 | -4 | -17 | x
COc1ccc(CCNC(=S)N2CCC(C(=O)c3ccc(F)cc3)CC2)cc1OC | -2 | 27* | 6 | 4 | 1 | 31*
O=C1CCCN1CCC1CCN(C2CC(=O)N(c3ccc(Cl)cc3)C2=O)CC1 (stereo unspecified) | 11 | 33* | 5 | 3 | 4 | 35*
CCN(CC(=O)Nc1c(F)cccc1F)C(=O)CCc1nc2ccccc2c(=O)[nH]1 | -17 | 3 | 5 | -2 | -10 | x
CC(=O)c1sc(NC(=O)COc2ccc([N+](=O)[O-])cc2)nc1C | -1 | 0 | 1 | -4 | -1 | x

Screening results deposited in PubChem BioAssay by several laboratories.
